Data on seven molecules can be found in PubChem BioAssay (Tox21).

Where “and” joins values, the source holds several entries; their conditions need not be identical. Identical values can stand only once. Unmarked numbers belong to inactive results. Inconclusive results are not listed. Calls of active or inactive are those of the source. Unless noted, the call rests on the fitted dose curve; in most records, active means well fitted curve in the direction sought with a large enough effect in the repeat runs; inconclusive means weak or mixed curves; inactive means no such curve, though single readings can be large; an effect the other way counts as inactive or inconclusive.

Test [1] has as its target Luciferin 4-monooxygenase (Photinus pyralis) (UniProt P08659). As to the kind of experiment: qHTS assay to identify small molecule inhibitors of firefly luciferase (AID 1224835). Further: nearly all actives have a fitted effect of over 25% in size. Further: potency means the concentration at half of the fitted maximal effect. A digest of the protocol: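 Biochemical qHTS: compounds run as interplate titrations against purified firefly enzyme, with D-luciferin and ATP each at its KM concentration. Light output recorded by CCD imaging.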

Test [2] is described as follows: qHTS assay to identify small molecule agonists of the constitutive androstane receptor (CAR) signaling pathway - cell viability counter screen (AID 1224836). Further: nearly all actives have a fitted effect of over 45% in size. Further: potency means the concentration at half of the fitted maximal effect. A digest of the protocol:
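HepG2 cells stably carrying hCAR and a CYP2B6-2.2kb reporter; 15-concentration compounds plus PK11195 (final 0.75 uM), 23 hr at 37 C/5% CO2. Viability read by CellTiter-Fluor fluorescence.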
A general note: qHTS replaces the single test concentration by a dilution series.

The nature of test [3]: qHTS assay to identify small molecule antagonists of the constitutive androstane receptor (CAR) signaling pathway - cell viability counter screen (AID 1224837). Further: nearly all actives have a fitted effect of over 45% in size. Further: potency means the concentration at half of the fitted maximal effect. A digest of the protocol: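 HepG2 cells stably expressing hCAR and a CYP2B6-2.2kb reporter were plated and pre-incubated 4 hr at 37 C/5% CO2, then given compounds at 15 concentrations plus 50 nM CITCO (final). After 23 hr, viability was read by CellTiter-Fluor fluorescence.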

Test [4] can be described thus: qHTS assay to identify small molecule antagonists of the estrogen related receptor signaling pathway with the pleiotropic PPARgamma coactivator (PGC) from Tox21 10K library - cell viability counter screen (AID 1224840; active means well fitted cell-killing curve with a large enough effect in the repeat runs, not every such curve was filed as active; further: nearly all actives have a fitted effect of over 40% in size). An outline of the steps: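 PGC/ERR cells were seeded at 2,000 cells/well and left 6 hours at 37 C/5% CO2 before pin-tool addition of compounds in DMSO. After 17.5 hours at 37 C, CellTiter-Fluor was added and fluorescence read 30 minutes later.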

A short description of test [5]: qHTS assay to identify small molecule antagonists of the estrogen related receptor signaling pathway with the pleiotropic PPARgamma coactivator (PGC) from Tox21 10K library (AID 1224841; call rule not given here; further: actives are mostly falling curves and most rising ones were filed inactive; nearly all actives have a fitted effect of over 50% in size). A digest of the protocol:
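PGC/ERR reporter cells were seeded at 2,000 cells/well and held 6 hours at 37 C/5% CO2 before pin-tool addition of compounds in DMSO. After 18 hours at 37 C, One-Glo was added and luminescence read after 30 minutes at room temperature.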

Test [6] in a line: qHTS assay to identify small molecule agonists of the estrogen related receptor signaling pathway with the pleiotropic PPARgamma coactivator (PGC) from Tox21 10K library (AID 1224842). Further: nearly all actives have a fitted effect of over 15% in size. An outline of the steps:
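PGC/ERR reporter cell line, 2,000 cells per well, incubated 6 h at 37 C before 23 nL compound in DMSO was added. After 18 h at 37 C, One-Glo luminescence read following 30 min at room temperature.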

For test [7], the target named is Thyrotropin receptor (Homo sapiens) (UniProt P16473). Briefly: qHTS assay to identify small molecule agonists of the thyroid stimulating hormone receptor (TSHR) signaling pathway (AID 1224843; calls by dose curve; further: nearly all actives have a fitted effect of over 45% in size). A digest of the protocol: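 Steps: seed 800 TSHR-HEK293 cells per well; add test compound and hold 30 min at ambient temperature; dispense cAMP-d2 then anti-cAMP cryptate; incubate 1 h at ambient; measure fluorescence intensity.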

Test [8] can be described thus: qHTS assay to identify small molecule agonists of the hypoxia (HIF-1) signaling pathway - cell viability counter screen (AID 1224844; calls by dose curve; further: nearly all actives have a fitted effect of over 50% in size; further: potency means the concentration at half of the fitted maximal effect). A digest of the protocol: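 HRE-bla ME-180 cells in medium with 0.5% dialyzed FBS were preincubated 5 hrs at 37C, exposed to compounds for 17 hrs, then viability was read as CellTiter-Glo luminescence after 30 min at room temperature, in the reporter wells.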

Test [9] can be described thus: qHTS assay to identify small molecule agonists of H2AX (AID 1224845; active means well fitted activation curve with a large enough effect in the signal ratio in the repeat runs, not every such curve was filed as active; the % refers to the signal ratio). An outline of the steps:
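Wild-type CHO-K1 cells, plated overnight, exposed 3hr at 37C to 15 concentrations (0.76% DMSO final). Lysed, then HTRF anti-pH2AX (S139) cryptate and anti-H2AX-d2 antibodies, 24 hr room temperature; 665/620 nm emission read.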

Test [10] is described as follows: qHTS assay to identify small molecule agonists of the hypoxia (HIF-1) signaling pathway (AID 1224846; active means well fitted activation curve with a large enough effect in the signal ratio in the repeat runs, not every such curve was filed as active; the % refers to the signal ratio). A digest of the protocol: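 HRE-bla ME-180 cells (beta-lactamase reporter under hypoxia response element) were plated at 2,000 cells/well in medium with 0.5% dialyzed FBS, rested 5 hrs, then given compounds in DMSO for 17 hrs at 37C, 5% CO2. Reporter induction was read with CCF4-AM FRET substrate.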

Test [11] in a line: qHTS assay to identify small molecule antagonists of the estrogen related receptor (ERR) signaling pathway from Tox21 library (AID 1224848). Further: nearly all actives have a fitted effect of over 50% in size. Further: potency means the concentration at half of the fitted maximal effect. A digest of the protocol:
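Luminescent reporter read-out (ONE-Glo) from NTP's ERR cell line after 18 h treatment at 37 C with DMSO-dissolved Tox21 compounds; cells pre-plated 6 h beforehand at 2,000 per well.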

Test [12] can be described thus: qHTS assay to identify small molecule agonists of the estrogen related receptor (ERR) signaling pathway from Tox21 library (AID 1224849; calls by dose curve; further: nearly all actives have a fitted effect of over 15% in size). The following applies: ERR reporter cell line, ONE-Glo luciferase, 18 h. An outline of the steps:
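ERR reporter cell line (NTP) seeded, rested 6 h at 37 C/5% CO2, then pinned with Tox21 compounds in DMSO. After 18 h at 37 C, ONE-Glo luciferase luminescence was read following 30 min at room temperature.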

Test [13] is described as follows: qHTS RealTime-Glo MT Cell Viability Assay in HepG2 cells - 24 hour (AID 1224867). Further: nearly all actives have a fitted effect of over 50% in size. Further: potency means the concentration at half of the fitted maximal effect. An outline of the steps:
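HepG2 suspension premixed with RealTime-Glo reagents is plated at 600 cells per well and left 5 h at 37 C/5% CO2. Compounds in DMSO then go in, and bioluminescence reflecting viable cell number is recorded over 40 h.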

The nature of test [14]: qHTS RealTime-Glo MT Cell Viability Assay in HEK293 cells - 32 hour (AID 1224868). Further: nearly all actives have a fitted effect of over 50% in size. Further: potency means the concentration at half of the fitted maximal effect. A digest of the protocol: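 Reads taken at 0, 8, 16, 24, 32 and 40 h from the same wells. HEK293 cells (600/well) carried RealTime-Glo reagents from seeding, with compound added after a 5 h settle at 37 C.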
Test [15] is described as follows: A CellTox Green Cytotoxicity Assay to monitor cytotoxicity in HEK293 cells - 0 hour (AID 1224869). Further: nearly all actives have a fitted effect of over 50% in size. An outline of the steps:
(§1)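 HEK293 cells premixed with CellTox Green dye were seeded at 600 cells/well and left 5 h at 37 C/5% CO2 before pin transfer of 23 nL compound in DMSO. Fluorescence from dye bound to dead-cell DNA was read during 40 h treatment.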

Test [16] is described as follows: qHTS RealTime-Glo MT Cell Viability Assay in HepG2 cells - 40 hour (AID 1224870). Further: nearly all actives have a fitted effect of over 50% in size. Further: potency means the concentration at half of the fitted maximal effect. An outline of the steps:
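HepG2 cells (600/well) mixed with RealTime-Glo MT reagent, settled 5 h at 37 C/5% CO2 before compound addition. Nonlytic NanoLuc luminescence from viable-cell prosubstrate reduction read repeatedly during 40 h treatment at 37 C.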

Test [17] is described as follows: A CellTox Green Cytotoxicity Assay to monitor cytotoxicity in HEK293 cells - 40 hour (AID 1224871). Further: nearly all actives have a fitted effect of over 45% in size. Further: potency means the concentration at half of the fitted maximal effect. An outline of the steps: as §1
For test [18], the target named is Nuclear receptor subfamily 1 group I member 3 (Homo sapiens) (UniProt Q14994). Briefly: qHTS assay to identify small molecule agonists of the constitutive androstane receptor (CAR) signaling pathway (AID 1224839).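 Further: HepG2 cells stably carrying human CAR and a CYP2B6 luciferase reporter; nearly all actives have a fitted effect of over 15% in size.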 An outline of the steps:
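HepG2 cells stably co-transfected with hCAR and a CYP2B6-2.2kb luciferase reporter; compounds at 15 concentrations with 0.75 uM PK11195 present. After 24 hr at 37 C, luciferase read by ONE-Glo luminescence.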

The nature of test [19]: qHTS assay to identify small molecule agonists of H2AX - cell viability counter screen (AID 1224847; calls by dose curve; further: nearly all actives have a fitted effect of over 30% in size; further: potency means the concentration at half of the fitted maximal effect). A digest of the protocol:
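CHO-K1 cells plated overnight at 37C, then exposed 3 h at 37C to compounds at 15 concentrations (0.76% DMSO final). Viability by CellTiter-Glo luminescence after 30 min at room temperature.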
On the % scale 0 is the no-effect control and ±100 the full control effect.

Thyrotropin receptor (Homo sapiens), sequence (P16473 whole entry, looked up): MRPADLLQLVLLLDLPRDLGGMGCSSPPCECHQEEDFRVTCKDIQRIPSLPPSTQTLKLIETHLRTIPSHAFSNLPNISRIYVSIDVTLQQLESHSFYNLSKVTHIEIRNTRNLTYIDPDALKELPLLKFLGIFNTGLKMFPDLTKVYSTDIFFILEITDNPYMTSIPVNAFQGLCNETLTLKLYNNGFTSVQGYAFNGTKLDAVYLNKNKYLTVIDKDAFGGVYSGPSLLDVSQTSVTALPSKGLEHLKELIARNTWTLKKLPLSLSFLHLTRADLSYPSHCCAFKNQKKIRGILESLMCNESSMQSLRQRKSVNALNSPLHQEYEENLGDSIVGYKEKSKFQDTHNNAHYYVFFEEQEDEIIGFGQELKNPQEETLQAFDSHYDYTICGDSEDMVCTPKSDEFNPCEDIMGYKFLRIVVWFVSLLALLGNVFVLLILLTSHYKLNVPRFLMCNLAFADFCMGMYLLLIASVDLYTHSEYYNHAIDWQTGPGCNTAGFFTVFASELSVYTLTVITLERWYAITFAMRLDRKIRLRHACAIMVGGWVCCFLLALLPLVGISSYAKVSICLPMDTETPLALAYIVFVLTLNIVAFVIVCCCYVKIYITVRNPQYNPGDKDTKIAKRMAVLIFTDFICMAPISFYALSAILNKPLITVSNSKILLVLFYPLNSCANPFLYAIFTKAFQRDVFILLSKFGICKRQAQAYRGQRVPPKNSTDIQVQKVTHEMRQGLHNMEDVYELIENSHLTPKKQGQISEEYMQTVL
Luciferin 4-monooxygenase (Photinus pyralis), sequence (P08659 whole entry, looked up): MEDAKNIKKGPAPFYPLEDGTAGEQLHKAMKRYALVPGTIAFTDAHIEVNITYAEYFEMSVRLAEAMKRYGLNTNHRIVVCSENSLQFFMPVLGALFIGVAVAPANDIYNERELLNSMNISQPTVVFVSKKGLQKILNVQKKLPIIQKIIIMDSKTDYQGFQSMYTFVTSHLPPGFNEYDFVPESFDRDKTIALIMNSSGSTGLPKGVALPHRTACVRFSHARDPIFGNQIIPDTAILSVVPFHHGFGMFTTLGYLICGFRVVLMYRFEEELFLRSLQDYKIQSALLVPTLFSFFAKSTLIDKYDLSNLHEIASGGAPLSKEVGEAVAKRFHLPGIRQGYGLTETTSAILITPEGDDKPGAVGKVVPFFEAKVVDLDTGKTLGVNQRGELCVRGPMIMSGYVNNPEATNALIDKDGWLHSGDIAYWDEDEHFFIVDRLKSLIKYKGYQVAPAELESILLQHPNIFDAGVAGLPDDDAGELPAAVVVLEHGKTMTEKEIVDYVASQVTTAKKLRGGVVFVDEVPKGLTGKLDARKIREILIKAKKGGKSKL
Nuclear receptor subfamily 1 group I member 3 (Homo sapiens), sequence (Q14994 whole entry, looked up): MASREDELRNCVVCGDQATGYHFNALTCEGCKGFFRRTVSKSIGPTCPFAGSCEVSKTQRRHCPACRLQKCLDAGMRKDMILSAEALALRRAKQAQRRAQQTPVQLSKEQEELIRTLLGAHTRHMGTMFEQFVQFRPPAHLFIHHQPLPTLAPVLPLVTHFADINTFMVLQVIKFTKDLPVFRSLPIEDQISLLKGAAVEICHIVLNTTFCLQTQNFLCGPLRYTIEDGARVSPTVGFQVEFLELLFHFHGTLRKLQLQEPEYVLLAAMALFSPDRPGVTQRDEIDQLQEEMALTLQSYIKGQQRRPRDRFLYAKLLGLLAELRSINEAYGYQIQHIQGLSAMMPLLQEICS

In the case of `CCCCCC1C(=O)CCC1CC(=O)OC` (stereo not given), the Potency entry in [1], in test [2], in test [3], in test [4], in test [5] and in [6] was “inactive” in each case. Besides, the Potency entry in test [7], in [8], in test [9], in test [11], in test [13] and in test [14] was “inactive” in each case. The Potency entry in [15], in test [16] and in [17] was “inactive” each time. Moreover, the result in test [10] was inactive. For the same molecule, the activity change, positive = activation in [12] (at 92.4 µM (top of the series)) is 0.33% and 0.3%.

`CN(C)CCCN1c2ccccc2Sc2ccc(Cl)cc21`: the Potency in test [2] is 48.6 µM (active); in [3] it was 54.5 µM (active); in test [8] it was 49 µM (active); in test [19], 55.2 µM (active); in [11] it was 54.5 µM (active); in [13], 43.6 µM (active) and 23.9 µM (active). Moreover, the Potency in test [14] is 24.5 µM (active) and 23.9 µM (active); in [16], 30.9 µM (active) and 23.9 µM (active); in [17] it was 43.6 µM (active). The Potency result in test [18], in [5], in test [6], in test [7] and in test [15] was “inactive” in each case. For the same molecule, the figures for the activity change, positive = activation in test [12] (at 42.5 µM (top of the series)) and in [12] (at 92.4 µM (top of the series)) were -35.5% and -80.4%, respectively.

On to `Cc1ccc(S(=O)(=O)NCl)cc1`, for which the Potency result in test [2], in test [3], in test [5], in test [6], in test [7] and in test [8] was “inactive” throughout. In addition, the Potency entry in [9], in test [19], in test [11], in [13], in test [14] and in [15] was “inactive” in each case. For the same molecule, the Potency result in test [16] and in test [17] was “inactive” throughout. In addition, the call in [10] was inactive. Also, in [12] (at 92.4 µM (top of the series)), the activity change, positive = activation is 5.11% and 6.95%.

On to `c1ccc2c(c1)ccc1cc3c(ccc4ccccc43)cc12`, for which the Potency in [1] is 788 nM (active) and 250 nM (active). Further, the Potency entry in test [2], in [3], in [4], in test [7], in test [8] and in test [19] was “inactive” in each case. Moreover, the Potency result in test [13], in test [14], in [15], in test [16] and in test [17] was “inactive” each time. In addition, in test [10], the result was inactive.

With `CC(C)=CCO`, the Potency result in test [1], in [2], in [3], in test [4], in test [5] and in test [6] was “inactive” throughout. Also, the Potency entry in test [7], in [8], in [9], in test [11], in test [13] and in test [14] was “inactive” each time. Further, the Potency entry in [15], in test [16] and in test [17] was “inactive” throughout. Further, the molecule was called inactive in [10]. Besides, the activity change, positive = activation in [12] (at 92.4 µM (top of the series)) was -0.501%.

Take `C=CCNCC=C`: the Potency result in test [1], in [2], in [3], in test [4], in test [8] and in [9] was “inactive” each time. The Potency entry in test [13], in test [14], in [15], in test [16] and in [17] was “inactive” in each case. The molecule was classed as inactive in test [10].

For `NC[C@H](O)c1ccc(O)c(O)c1`, the Potency entry in test [1], in test [2], in test [3], in test [8], in test [13] and in test [14] was “inactive” throughout. Moreover, the Potency entry in test [15], in test [16] and in test [17] was “inactive” in each case.
